Results filed as inconclusive are left out. Entries that show only a call come without a potency. The source made the active and inactive calls. Calls follow the shape of the dose curve; as a rule, active = well fitted curve in the direction sought with a large enough effect; inconclusive = small, poorly fitted or top-dose-only effect, or another doubt; inactive = no such curve, though single readings can be large; an effect the other way counts as inactive or inconclusive.
Tests used:
[1] = P-glycoprotein substrates identified in KB-3-1 adenocarcinoma cell line, qHTS therapeutic library screen (AID 1346986); also: nearly all actives have a fitted effect of over 60% in size
In short: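 Counter-screen: cherry-picked hits retested in the KB pair and in HEK-293 pcDNA/MDR-19 cells ± tariquidar. Primary screen used 72 h CellTiter-Glo viability in KB-3-1 and KB-8-5-11.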

[2] = Primary qHTS for inhibitors of nuclear receptor binding SET domain protein 2 (NSD2) in an isogenic RCH-ACV NSD2 p.E1099K mutant (9B) (AID 1645876); also: nearly all actives have a fitted effect of over 70% in size; also: potency is read from the fitted curve at half-maximal effect
[3] = Primary qHTS for inhibitors of nuclear receptor binding SET domain protein 2 (NSD2) in an RCH-ACV wild type WT cells (2C) (AID 1645877); also: nearly all actives have a fitted effect of over 70% in size; also: potency is read from the fitted curve at half-maximal effect
[4] = molecular target: Glutathione peroxidase 1 (Homo sapiens) (UniProt P07203); assay: Primary qHTS Assay for Inhibitors of Recombinant Selenoprotein Glutathione Peroxidase 1 (GPX1) (AID 1845191); also: nearly all actives have a fitted effect of over 65% in size
Chain of Glutathione peroxidase 1 (Homo sapiens) (P07203 whole entry, looked up): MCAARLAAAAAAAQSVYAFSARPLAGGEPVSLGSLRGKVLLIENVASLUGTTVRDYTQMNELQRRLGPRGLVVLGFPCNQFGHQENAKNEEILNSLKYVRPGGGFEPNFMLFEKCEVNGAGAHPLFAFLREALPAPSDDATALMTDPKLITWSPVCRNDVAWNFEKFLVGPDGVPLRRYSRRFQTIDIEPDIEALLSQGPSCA
In short: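 10 nM GPX1 + cpd, 30 min RT; start w/ 1 mM GSH, 0.5 mM cumene hydroperoxide, 0.5 mM NADPH, 100 nM GR, 0.01% BSA; buffer 50 mM Tris-HCl pH 7.5, 2 mM EDTA, 150 mM NaCl; Fl 340/450, 0 & 15 min.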

| SMILES | Potency [1] | Potency [2] | Potency [3] | Potency [4] |
| --- | --- | --- | --- | --- |
| COc1cc(OC)c(C(=O)/C=C/c2ccccc2)c2c1C=CC(C)(C)O2 | inactive | 16.4 µM (active) | 18.4 µM (active) | inactive |
| Clc1cc(Cl)c2c(c1)N=C1CCCCCN1C2 | inactive | inactive | inactive | inactive |
| Cc1cn(C2OC(CO)C(O)C2F)c(=O)[nH]c1=O (stereo not drawn) | inactive | inactive | inactive | – |
| COc1cc2c(cc1OC)/C(=C/c1ccc(O)cc1)C(=O)N2 | inactive | – | – | inactive |
